Screening data (PubChem BioAssay)
G9a block = blocks human histone lysine methyltransferase G9a | G9a H3K9 monomethylation, AlphaScreen, 2 h | Potency, µM (titrated, usually from 102 µM), for inactives: at the highest dose activity, negative = inhibition, hits mostly inhibitors | actives 8.8% (n = 350,000) | AID 504332; note: % is set by controls: 0 for no effect and ±100 for the full control effect; nearly all actives have a fitted effect of over 75% in size
Target sequence (Q96KQ7 913-1193 limits assumed): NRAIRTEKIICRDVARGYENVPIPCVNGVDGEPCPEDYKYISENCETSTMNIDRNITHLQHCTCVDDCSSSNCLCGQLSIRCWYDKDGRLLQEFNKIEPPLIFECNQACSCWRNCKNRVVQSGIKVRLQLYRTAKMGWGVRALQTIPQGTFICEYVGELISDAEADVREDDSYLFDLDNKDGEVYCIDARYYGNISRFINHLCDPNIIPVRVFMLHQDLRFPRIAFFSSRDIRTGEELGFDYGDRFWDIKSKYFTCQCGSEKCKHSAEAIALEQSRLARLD
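G9a (20 nM) preincubated 15 min RT with compounds, then 500 nM biotinylated H3K9 peptide and 20 uM SAM added; 2 h RT reaction. Monomethyl-H3K9 product detected by AlphaScreen with anti-H3K9me1 antibody, streptavidin donor and anti-rabbit IgG acceptor beads.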
JMJD2A Tudor = blocks the human JMJD2A Tudor domain; O75164; actives 4.4% (n = 390,000); Potency, µM (doses to about 114 µM), for the others: top-dose activity change, negative = inhibition, actives largely listed as inhibitors; AlphaScreen JMJD2A-Tudor / H3K4me3 peptide binding; note: % is set by controls: 0 for no effect and ±100 for the full control effect; nearly all actives have a fitted effect of over 50% in size
TDP1 inh = TDP1 (human) enzyme inhibition; Q9NUW8; actives 0.28% (n = 350,000); AID 485290; Potency, µM (doses to about 130 µM), for the others: top-dose activity change, negative = inhibition, most hits filed as inhibitors; recombinant TDP1, AlphaScreen DNA substrate cleavage; note: % is set by controls: 0 for no effect and ±100 for the full control effect; nearly all actives have a fitted effect of over 40% in size
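Recombinant human Tdp1 (E. coli-expressed, 1 nM final) preincubated with compounds 15 min at room temperature, then 5'-biotin/3'-phosphotyrosine-FITC DNA substrate (15 nM final) added for 5 min. AlphaScreen beads (10 ug/ml final) added 10 min; cleavage lowers signal.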
HP1b binding inh = HP1-beta chromodomain-methylated histone interaction inhibition; AID 540317; P83916; actives 0.56% (n = 390,000); Potency, µM (doses to about 114 µM), without a hit: at the highest dose activity change, negative = inhibition, hits mostly inhibitors; AlphaScreen HP1-beta / biotin-H3K9me3 peptide binding; note: nearly all actives have a fitted effect of over 70% in size
Target sequence (P83916 whole entry, looked up): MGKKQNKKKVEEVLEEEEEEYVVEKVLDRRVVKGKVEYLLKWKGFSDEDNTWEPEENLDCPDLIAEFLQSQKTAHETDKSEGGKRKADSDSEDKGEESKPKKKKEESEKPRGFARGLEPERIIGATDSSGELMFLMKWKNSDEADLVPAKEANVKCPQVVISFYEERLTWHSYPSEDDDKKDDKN
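HP1-beta protein (50 nM final) preincubated 30 min at room temperature with biotinylated H3(1-18)K9me3 peptide (50 nM) in PBS pH 7.4, 0.01% Tween-20, then compound added for 30 min. AlphaScreen streptavidin donor/nickel chelate acceptor beads (10 ug/mL final), 30 min dark, luminescence read.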
BAZ2B block = BAZ2B (human) inhibition. actives 4.4% (n = 360,000). AlphaScreen BAZ2B-H3K14Ac peptide displacement. AID 504333. Potency, µM (top dose mostly 114 µM), for the others: top-dose activity change, negative = inhibition, usual class: inhibitors. Q9UIF8; note: % is set by controls: 0 for no effect and ±100 for the full control effect; nearly all actives have a fitted effect of over 60% in size
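BAZ2B (50 nM) with biotin-H3(5-23)K14Ac peptide (50 nM) in PBS pH 7.4, 0.01% Tween-20, preformed 30 min, then compound 30 min at room temperature; top concentration 110uM. AlphaScreen streptavidin donor/nickel chelate acceptor beads (10 ug/mL final), 20 min dark, signal read.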
Sfp PPTase inh = inhibitors of Bacillus subtilis Sfp phosphopantetheinyl transferase; Biochemical Sfp PPTase activity, qHTS; actives 3.5% (n = 310,000); Q9F4F7; Potency, µM, for the others: largest response in the series, negative = inhibition, most hits filed as inhibitors;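 note: the enzyme is Sfp with the accession as filed and its product quenches rhodamine fluorescence; 0% = enzyme reaction without inhibitor and -100% = no enzyme wells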
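Fluorescence-quenching assay with 15 nM Sfp, 5 uM rhodamine-CoA and 12.5 uM BHQ-2-labelled ybbR peptide in pH 7.6 Hepes/MgCl2 buffer. Enzyme was pre-incubated with compound for 15 min at room temperature. Rate was taken from the 30-min fluorescence change (525/598 nm).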
* marks the source's active call; other numbers are inactive results; u = inconclusive; x = not tested or not shown; [ ] = remark or other dose. Compounds with a hit are over-represented: about 12% of the library has one in this group of screens. Calls come from the whole dose curve; as a rule, active = well fitted curve in the direction sought with a large enough effect; inconclusive = small, poorly fitted or top-dose-only effect, or another doubt; inactive = no such curve, though single readings can be large; an effect the other way counts as inactive or inconclusive. Potency is the fitted concentration of half-maximal effect.

SMILES | G9a block | JMJD2A Tudor | TDP1 inh | HP1b binding inh | BAZ2B block | Sfp PPTase inh
COc1ccc(N=C2C(=Nc3ccc(OC)cc3)N(c3ccc(OC)cc3)C(=S)N2C)cc1 | 5µM* | 8.9µM* | 11% | 7.1µM* | 2.8µM* | 10%
COC(=O)[C@@]1(Cc2ccc(OC)cc2)[C@H]2c3cc(C(=O)N4CCCC4)n(CCN4CCNC4=O)c3C[C@H]2CN1C(=O)c1ccccc1 | 79µM* | x | 0% | x | -11% | -11%
Cc1cc(C)cc(NC(=S)/C(=C(\[O-])c2ccc(Cl)cc2Cl)[n+]2ccccc2)c1 | u | 1%[11.4 µM] | 5% | -8% | u | 11%
CC(Oc1cccc(Cl)c1)C(=O)Nc1cc(S(=O)(=O)N2CCCCC2)ccc1N1CCOCC1 (centres undefined) | -51%[59 µM] | -14% | x | 18% | 4% | x
CCC(=O)N1CCc2cc(-c3csc(NC(=O)c4ccco4)n3)ccc21 | 0% | -11% | 6% | 28% | u | 2%
S=C1NCCN1CC1CCN(CCCC2CCCC2)CC1 | x | -9% | x | 39% | x | x
N#C/C(=C/c1ccccc1[N+](=O)[O-])c1nc(C2CC2)cs1 | u | 89µM* | 6% | u | 10µM* | 1%
O=C(Cn1ncc(Cl)c(Cl)c1=O)N1CCN(Cc2ccccc2)CC1 | 56µM* | -4% | 4% | 35% | -14% | -15%
CC(=O)c1ccc(Nc2cc(C)nc3nc(C)nn23)cc1 | 79µM* | -4% | 0% | 40% | 6% | -2%
CCCCC(=O)NC(=S)NNC(=O)CCc1ccccc1 | 32µM* | 2% | 4% | 38% | 5% | -28%
COC(=O)c1cc(S(=O)(=O)NCC2CCN(CCc3cccs3)CC2)c[nH]1 | 7% | -22% | 1% | 19% | -22% | 14%
CCn1cnc2cc(NCc3nc4ccccc4n3Cc3ccccc3)ccc21 | u | 45µM* | 8% | -6% | 40µM* | 14%
CCOc1cc(C(=O)Nc2ccc(C(=O)NCCN(CC)CC)cc2)ccc1OCC(=O)N1CCOCC1 | 50µM* | 8% | 2% | 40% | 8% | x
CCOc1ccc(Br)cc1/C=N/O | 4%[59 µM] | -1% | -1% | 16% | 2% | 10%
CCCOc1ccc2nc(C)c(CCC)c(SC(=N)N)c2c1 | 40µM* | u | 3% | 29% | u | u
O=C(NC1CCNCC1)C1CC1 | x | -1% | 0% | 31% | -41% | -4%
FC(F)(F)c1cccc(NC(=S)Nc2ccc(Cl)c(Cl)c2)c1 | x | 3% | 6% | 31% | 7% | -19%
Cn1ncc(C#N)c1NC(=O)C1CC(c2ccccc2Cl)=NO1 (centres undefined) | x | u | -2% | 0% | -17% | 7%
Cc1c(P(=S)(c2ccccc2)c2ccccc2)c2ccccc2n1C/C=C/c1ccccc1 | x | -2% | 0% | x | x | x
CCc1c(C)[nH]c2ccc(OC)cc2c1=S | 4.5µM* | -17%[11.4 µM] | 5% | u | u | 10µM*
COc1ccc(CN(C)CC(O)COC(c2ccc(OC)cc2)c2ccc(OC)cc2)cc1 (centres undefined) | 26% | -34% | x | -2% | -16% | -15%
CC1(C)CC(=O)C2=C(C1)OC(N)=C(C#N)C2c1ccc[nH]1 (centres undefined) | u | u | 6% | u | u | 50µM*
CCCCCNCC(=O)Nc1cccc(C(=O)Nc2cccc(C(F)(F)F)c2)c1 | x | 5µM* | x | u | u | 32µM*
Cc1sc(NC(=O)c2cc(-c3ccccc3)nc3ccccc23)c(C(N)=O)c1C | 15%[59 µM] | -14% | 1% | 19% | -29% | -12%
Cc1cc(C)n2nc(C(=O)Nc3ccc(N4CCOCC4)cc3)nc2n1 | 10µM* | -6% | 6% | 35% | -8% | -7%
CN(C)S(=O)(=O)c1cccc(NC(=S)NCc2ccco2)c1 | 45µM* | -34% | 8% | 18% | x | u
